89 compounds from PubChem BioAssay AID463173 (ICCB-Longwood Screening Facility, Harvard Medical School, 2010) can be followed below.

Structures are written as SMILES. Out of some 52,000 compounds screened, about 4,300 (8.3%) were called active. The full list was thinned out, with actives kept by preference. Unmarked numbers belong to inactive results. Cut-off read from the data, not from the text of the source: active = survival mostly below about 52% (no sharp cut-off); inactive = mostly above about 56%.

This test concerns DeltatarO mutant. Put plainly: growth inhibition of S. aureus wild type versus tarO mutant, primary screen, teichoic acid synthesis inhibitors, RN4220, OD600 (AID 463173). The settings on record: OD600, 18 h, hits give low values, screened at 18.75 µg/mL (by protocol).
Take `COc1cn(CC(=O)Nc2c(C)cc(C)cc2C)c(CN2CCCCC2)cc1=O`: the survival was 98%.
As for `COCCNC(=O)CSc1cn(CC(=O)N2CCCCCC2)c2ccccc12`, the figure is 73%; as for `CC(=O)Nc1sc2c(c1C(N)=O)CCCC2`, 80%; as for `C=CCc1c(C)nc2nc(SCC(=O)Nc3cccc(Cl)c3)nn2c1C`, 102%.
Next, `Cc1ccc(-c2nc(S(=O)(=O)c3ccc(C)cc3)c(SCC(=O)c3ccccc3)o2)cc1`: 52%.
As for `Cc1nn(C)c2c1c(-c1ccccc1)cc(=O)n2C(C)C(=O)NCCc1ccc(Cl)cc1` (centres undefined), the figure is 99%; as for `COC(=O)c1cc2c(ccn2-c2ccc(F)cc2)n1CC(=O)N1CCCCC1`, 97%; as for `O=C(NCCn1cc(SCc2ccc(F)cc2)c2ccccc21)c1cccs1`, 50%.
Consider `COc1ccc(-c2nc3sc(CCNC(=O)c4cc(Cl)ccc4OC)c(C)n3n2)cc1`, for which the survival is 73%.
As for `CC1CCC2C(C1)Nc1c(C(=O)O)cccc1C2(C)C` (centres undefined), the figure is 40% (active).
Take `COc1ccc(CCC(=O)NCc2ccc3c(c2)CCN3C(=O)c2ccc(Cl)cc2)cc1`: the survival is 89%.
Turning to `O=c1c(S(=O)(=O)c2ccccc2)cn(Cc2cccc(F)c2)c2cc(N3CCOCC3)c(F)cc12`, the survival is 78%.
As for `Cc1cc(OCC(=O)Nc2sc3c(c2C#N)CCC(C)C3)ccc1Cl` (centres undefined), the figure is 78%; as for `CCOc1ccc(/C=C/C(=O)Nc2sc3c(c2C(=O)OC)CCC3)cc1`, 75%.
As for `CCOc1ccccc1NC(=O)C1CCN(S(=O)(=O)c2cccs2)CC1`, the figure is 58%; as for `COc1cccc(Nc2nc(-c3ccccc3)c3cc(C)ccc3n2)c1`, 12% (active).
`Cc1ccc(C)c(S(=O)(=O)c2cnc(SCC(=O)Nc3ccc(F)cc3F)[nH]c2=O)c1`: the survival is 43% (active).
On to `CCc1ccc(-n2nc(CO)c(C(=O)NCc3cccnc3)n2)cc1`, for which the survival is 51%.
Next, `Cn1c(C(C(=O)NCC2CCCO2)N(Cc2ccc(F)cc2)C(=O)Cn2nnc3ccccc32)nc2ccccc21` (centres undefined): 95%; `Cc1ccc(C(C)C)c(OCCCn2c(=O)oc3ccc(C)cc32)c1`: -5% (active); `CC(=O)N(C)c1nc(-c2ccccc2)cs1`: 80%.
Consider `O=C(Nc1ccc(OC(F)(F)F)cc1)C1CCN(S(=O)(=O)c2ccc3[nH]c(=O)ccc3c2)CC1`, for which the survival was 92%.
Next, `Cc1cccc(C(=O)n2nc(-c3cccnc3)nc2NCc2ccc(F)cc2)c1`: 54%.
`CCOC(=O)c1c(NC(=O)c2ccccc2C)sc2c1CCCC2`: the survival was 12% (active).
For `Cc1cccc(N2CCN(C(=O)Cn3nc(C)n4cccc4c3=O)CC2C)c1` (centres undefined), the survival is 90%.
Regarding `CNc1nc(OCC#N)nc(N2CCCCC2)n1`, the survival is 110%.
Next, `Cc1cccc(NC(=O)CCCCCn2c(=O)[nH]c3ccsc3c2=O)c1`: 33% (active); `COc1ccc(C)cc1NC(=O)CSc1ncc2c(n1)-c1ccc(Cl)cc1N(Cc1ccccc1)S2(=O)=O`: 78%; `O=C(CN1C(=O)CC(c2ccco2)Sc2ccccc21)Nc1cccc(C(F)(F)F)c1` (centres undefined): 103%.
Take `COCCCNC(=O)C1CCN(C(=O)c2cc3sccc3n2Cc2ccc(Cl)cc2)CC1`: the survival is 59%.
Next, `Cc1ccc2ncc(C(=O)N3CCN(c4ccccc4F)CC3)c(=O)n2c1`: 102%; `Cc1c(C(=O)Nc2cc(F)ccc2F)sc2nc(-c3ccc(F)cc3)cn12`: 107%.
Next, `CCOC(=O)c1cc(-c2ccc(OC)cc2)n(CCC(=O)NC2CCCCC2)c1C`: 115%; `Cc1ccc(CC(=O)NCc2nc(-c3cccc(C)c3)no2)cc1`: 69%.
`O=C(N/N=C1/CSC(=O)N1Cc1cccs1)c1cccs1`: the survival is 75%.
As for `COc1cccc(CNc2ncnc3onc(C)c23)c1`, the figure is 125%; as for `CCNc1nc(Cl)nc(NC2CCCCC2)n1`, 90%.
In the case of `Cc1cc(C)c(NC(=O)Cn2nnc(-c3ccccc3)n2)c(C)c1`, the survival is 63%.
Regarding `CCN(c1cccc(C)c1)S(=O)(=O)c1c(C)nc2sc(C)cn2c1=O`, the survival was 73%.
As for `COc1cccc(C(=O)NCC(c2ccc(N(C)C)cc2)N2CCc3ccccc32)c1OC` (centres undefined), the figure is 93%; as for `Cc1cccc(CN2CCN(CC(=O)NCc3ccc(Cl)cc3)C2=O)c1`, 72%; as for `N#C/C(=C/c1ccc(Cl)cc1)c1nc(-c2ccc(Br)cc2)cs1`, 65%.
Next, `O=C(Nc1c(-c2ccc(F)cc2)nc2ccccn12)c1ccccc1F`: 139%; `COc1ccc(-c2nc3ccc(NS(=O)(=O)c4ccc(Cl)cc4)cc3o2)cc1`: 23% (active); `CCOC(=O)c1cnc2c(ccc3ccccc32)c1Nc1cccc(Cl)c1`: 14% (active).
For the compound `CC(=O)Nc1ccc(S(=O)(=O)NCC2CCC(C(=O)NCCN(CC(C)C)CC(C)C)CC2)cc1` (centres undefined), the survival is 61%.
As for `COc1ccc(S(=O)(=O)c2c(Nc3ccc(C)cc3)sc(C(=O)c3ccc(C)cc3)c2N)cc1`, the figure is 105%.
For `COc1cc(C(=O)Nc2nc3c(s2)Cc2c(Br)ccc(OC)c2-3)cc(OC)c1OC`, the survival is 36% (active).
As for `CCc1cccc(NC(=O)CSc2ncc3c(n2)-c2ccccc2N(CC)S3(=O)=O)c1`, the figure is 101%; as for `CCOc1ccccc1CNC(=O)CN1C(=O)C2CCCCN2c2ccc(C(=O)N(C)C)cc21` (centres undefined), 120%.
In the case of `Cc1ccc(S(=O)(=O)c2nnn(CC(=O)Nc3ccccc3C)c2N)cc1C`, the survival was 91%.
As to `COc1ccc(OC)c(NC(=O)CCc2nc(-c3ccc(C)cc3)no2)c1`, the survival is 70%.
Take `CC(C)OC(=O)c1c(NC(=O)C2c3ccccc3Oc3ccccc32)sc2c1CCCC2`: the survival was 93%.
Next, `c1ccc(Cc2[nH]nc3ccccc23)cc1`: 89%.
As for `Cc1ccc(-c2c(C(=O)NCCc3ccccc3)oc(=O)c3ccccc23)cc1`, the figure is 91%.
Turning to `Cc1cc(C)nc(NS(=O)(=O)c2ccc(NC(=O)COc3ccc(Cl)cc3C)cc2)n1`, the survival is 63%.
Next, `CC(=O)N1CCc2cc(CNS(=O)(=O)c3ccc(Cl)s3)ccc21`: 70%; `COC(=O)CC1Oc2ccccc2-n2cc(-c3ccc(C)cc3)nc21` (centres undefined): 64%.
Turning to `Cc1ccc(OCc2cc(=O)n3cc(C)sc3n2)c(C)c1`, the survival was 59%.
Consider `Cc1cccc(OCC(=O)N(Cc2ccc(C(C)C)cc2)Cc2ccco2)c1C`, for which the survival is 49%.
For the compound `COc1cccc(-n2c(SCC(=O)N3CCCCC3)nc3c([nH]c4ccccc43)c2=O)c1`, the survival is 20% (active).
As for `CCCCOc1cccc(C(=O)Nc2cccc3ccc(C)nc23)c1`, the figure is 75%; as for `Cc1ccc(N(C)C(=O)Cn2ncc3c([nH]c4ccccc43)c2=O)cc1C`, 37% (active); as for `Cc1ccc(NC(=O)Cn2c(SCc3cccc(F)c3)nc3ccncc32)c(C)c1`, 83%.
As for `Cc1cccc(CNC(=O)CS(=O)(=O)c2cccc3nsnc23)c1`, the figure is 78%; as for `CCOc1ccc(OCC)c(NC(=O)c2cnc3c(-c4ccccc4)c(C)nn3c2C)c1`, 91%.
On to `CCN1CCN(C(=O)c2cnn(-c3cccc(C)c3)c2C2CCN(C(=O)OC(C)(C)C)CC2)CC1`, for which the survival was 89%.
Take `CCCCCn1c(CNC(=O)c2ccc(F)cc2)nc2ccccc21`: the survival is 68%.
With `CC1(c2ccccc2)CC(C)(C)N(C(=O)c2ccccc2Cl)c2ccccc21` (centres undefined), the survival is -4% (active).
Consider `CC(C)CCSc1nnc2n(-c3ccccc3)c(=O)c3c4c(sc3n12)CC(C)CC4` (centres undefined), for which the survival was 70%.
Regarding `Cc1c(Cl)ccc2sc(N3CCN(C(=O)CCS(=O)(=O)c4ccc(F)cc4)CC3)nc12`, the survival is 0% (active).
As for `O=C(CSc1nc2ccccc2nc1Cc1ccc(Cl)cc1)N1CCc2ccccc21`, the figure is 93%; as for `COC(=O)c1ccc(CSc2nc3ccncc3n2Cc2ccc(F)cc2)cc1`, 93%; as for `CCOc1ccc(-c2cnc(NCc3ccc(C(F)(F)F)cc3)n2C)cc1`, -3% (active).
As for `COc1cc(C2c3c(oc4ccc(C)cc4c3=O)C(=O)N2Cc2ccccc2)ccc1O` (centres undefined), the figure is 113%.
As for `Cc1ccc(CSC2=Nc3ccccc3C3=NC(CCC(=O)NCc4cccs4)C(=O)N23)cc1` (centres undefined), the figure is 94%; as for `Cc1ccc(NS(=O)(=O)c2ccc3c(c2)n(C)c(=O)n3C)cc1C`, 67%.
For `O=C(CNC(=O)c1ccccc1Cl)OCc1cc(=O)n2nc(C3CC3)sc2n1`, the survival was 78%.
Next, `O=C(CN1C(=O)CCn2nc(-c3ccccc3)cc21)NCc1ccccc1`: 106%.
Next, `Fc1ccc(-n2ncc3c(N4CCC(Cc5ccccc5)CC4)ncnc32)cc1`: 90%.
Take `COc1ccc(-c2nc3scc(CCNS(=O)(=O)c4ccc(C)cc4)n3n2)cc1`: the survival was 70%.
Take `CCOc1ccc(Cn2c(CNS(=O)(=O)c3ccc([N+](=O)[O-])cc3)nc3cccnc32)cc1`: the survival was 94%.
Next, `COc1cc(CN(C(=O)c2oc3ccccc3c2C)C2CCS(=O)(=O)C2)cc(OC)c1OC` (centres undefined): 55%; `Nc1ccc2nc(CN3CCOCC3)[nH]c2c1`: 88%; `Cc1cccc(OCC(=O)Nc2cccc3cccnc23)c1C`: 60% (active).
Take `Cc1ccc(Cl)cc1-n1c(CCC(=O)O)ccc1-c1cccs1`: the survival was 38% (active).
Next, `CCC(C)NC(=O)c1cc2n(n1)CCCN(Cc1ccc(C)cc1)C2=O` (centres undefined): 74%; `COc1cc(NC(=O)CCCSc2nc(-c3ccco3)cc(C(F)(F)F)n2)cc(OC)c1OC`: 38% (active).
In the case of `CCOc1ccc(NC(=O)Cn2c(=O)n(Cc3ccco3)c(=O)c3ccc(C(=O)NC4CCCC4)cc32)cc1`, the survival is 97%.
